Compound activity: PubChem, several laboratories
In the library only some 5% were active in any assay of this set; here they are far more common.
SENP6 block – inhibitors of human SENP6 protease. Recombinant SENP6 catalytic domain, aminoluciferin luminescence. 330,000 compounds, 1.8% hits. inhibition, % at 10 µM. Q9GZR1;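 active = inhibition above about 50% at the single tested dose, limit read from the data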;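 also: plate controls were DMSO wells with enzyme for no effect and DMSO wells lacking enzyme for full effect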
SENP8 block-1 – SENP8 protease inhibition; purified SENP8, Z-RLRGG-aminoluciferin cleavage, luminescence; inhibition, % at 10 µM; 330,000 compounds, 1.2% hits; AID 2540; in the data active = inhibition above about 50%
Target sequence (Q96LD8 whole entry, looked up): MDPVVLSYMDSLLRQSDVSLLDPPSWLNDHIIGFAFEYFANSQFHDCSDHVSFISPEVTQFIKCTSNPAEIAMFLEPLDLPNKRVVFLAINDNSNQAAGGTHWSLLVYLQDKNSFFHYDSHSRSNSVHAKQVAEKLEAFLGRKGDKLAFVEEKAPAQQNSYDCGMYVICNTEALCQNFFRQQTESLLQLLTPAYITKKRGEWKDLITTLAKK
EBI2 antag – antagonists of human EBI2 receptor | P32249 | EBI2 beta-arrestin recruitment, luminescence, 7a,25-OHC stimulated | inhibition, % at 5 µM | 360,000 compounds, 0.81% hits | AID 651636; in the data active = inhibition above about 38%;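 also: enzyme fragment complementation signal reports receptor beta-arrestin coupling in cells; 0% = agonist plus DMSO wells and 100% = wells without agonist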
SENP8 block-2 – SENP8 (human) protease inhibition | inhibition, % at 20 µM | 360,000 compounds, 0.64% hits | recombinant SENP8, Nedd8 substrate fluorescence | Q96LD8; in the data active = inhibition mostly above about 40%, no sharp cut-off; inactive = mostly below about 27%
AHR act – activators of human aryl hydrocarbon receptor | AHR-responsive luciferase reporter cells, luminescence | activation, % at 5 µM | 320,000 compounds, 2.5% hits; in the data active = activation above about 47%;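 also: 0% = vehicle wells and 100% = reference agonist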
SENP7 inh – inhibitors of human SENP7 protease; 330,000 compounds, 1.5% hits; recombinant SENP7, Z-RLRGG-aminoluciferin luminescence, 40 min; AID 434973; Q9BQF6; inhibition, % at 5 µM;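 active = inhibition above about 50% at the single test dose, limit read from the data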;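 also: plate controls were DMSO with enzyme for no effect and no enzyme buffer wells for full effect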
SENP8 conf – human SENP8 inhibition, confirmed; shares compounds with SENP7 inh; Recombinant SENP8, Z-RLRGG-aminoluciferin luminescence, 60 min; inhibition, % at 12.5 µM; 6,200 compounds, 40% hits;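 active = mean inhibition across replicates above about 50%, limit read from the data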
SENP6 confirm – human SENP6 inhibition, confirmed. recombinant SENP6, Z-RLRGG-aminoluciferin luminescence. inhibition, % at 12.5 µM. shares compounds with SENP7 inh. 6,200 compounds, 58% hits. AID 488915
SENP7 conf – human SENP7 inhibition, confirmed. shares compounds with SENP7 inh. recombinant SENP7, Z-RLRGG-aminoluciferin luminescence, 40 min. inhibition, % at 12.5 µM. 6,200 compounds, 69% hits
Casp3 SENP sel – selectivity test for SENP inhibitors: human caspase-3 inhibition. purified caspase-3, Z-DEVD-aminoluciferin luminescence, 60 min. 6,200 compounds, 60% hits. shares compounds with SENP7 inh. inhibition, % at 12.5 µM;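 active = mean inhibition above about 50%, limit read from the data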;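 also: plate controls were enzyme with DMSO for no effect and wells without caspase-3 for full effect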
Target sequence (P42574 28-227 limits assumed): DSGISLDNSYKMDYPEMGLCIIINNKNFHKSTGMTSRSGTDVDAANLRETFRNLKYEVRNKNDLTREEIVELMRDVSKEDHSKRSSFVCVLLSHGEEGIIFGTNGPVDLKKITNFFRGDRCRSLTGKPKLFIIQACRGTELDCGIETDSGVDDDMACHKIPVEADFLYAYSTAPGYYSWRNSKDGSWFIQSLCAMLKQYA
Luc interf – counter-screen for SENP inhibitors: luminescence interference; shares compounds with SENP7 inh; Pre-incubated SENP8/Z-RLRGG-aminoluciferin, luciferase luminescence interference; inhibition, % at 12.5 µM; 6,200 compounds, 39% hits; AID 488919;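 active = mean inhibition above about 50% when retested at one dose, limit read from the data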;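 also: plate controls were DMSO wells with completed reaction for no effect and substrate without enzyme for full effect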
Starred values were filed as active, the others as inactive; . = not tested or not shown.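 The calls were made as follows, unless noted: active = mean inhibition above about 50% in the one-dose retest (limit read from the data); inactive = the rest.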

SMILES	SENP6 block	SENP8 block-1	EBI2 antag	SENP8 block-2	AHR act	SENP7 inh	SENP8 conf	SENP6 confirm	SENP7 conf	Casp3 SENP sel	Luc interf
Cc1occc1C(=O)N/N=C/C(Br)=C/c1ccccc1	91.6*	84.2*	-2.5	4.9	-3.4	88.5*	66.1*	91.7*	99.0*	88.4*	25.1
O=C(Nc1ccc(-c2nc3ccccc3s2)c(OC(=O)c2ccccc2)c1)c1ccccc1	6.3	4.6	-4.6	16.2	2.2	64.9*	5.4	1.7	-6.2	-3.7	-12.4
CCc1ccc(-c2nc(CCl)cs2)cc1	73.7*	56.1*	-6.0	10.4	2.4	64.1*	18.7	84.4*	96.1*	68.6*	20.8
COc1ccccc1CNC(=O)c1csc2c1CCCC2	1.9	-8.8	2.3	6.9	1.9	-3.2	.	.	.	.	.
N#Cc1ccc(CN2CCN(C(=O)CC(NC(=O)c3ccccc3)c3ccccc3)CC2)cc1 (configuration not stated)	-11.6	5.6	17.0	4.6	4.1	8.7	.	.	.	.	.
Cc1oncc1C(=O)Nc1ccc(C(F)(F)F)cc1	78.0*	68.1*	1.2	-2.0	67.4*	76.1*	11.7	67.2*	94.1*	76.4*	62.7*
O=C(CCC1CCCN(C(=O)CCN2CCCCC2=O)C1)NCc1ccccc1F (configuration not stated)	-5.9	-11.3	-0.5	2.6	1.4	-12.9	.	.	.	.	.
COc1ccccc1C(=O)ON=C1c2ccccc2-c2ccccc21	-24.8	-1.2	0.6	-31.0	5.0	4.9	.	.	.	.	.
CC(C)(C)NCCCCOc1ccccc1F	5.5	-3.9	1.0	5.5	-0.5	84.2*	16.2	0.5	-2.9	-1.3	-3.3
CCCNC(=O)CCn1c(=S)oc2ccccc21	57.8*	-6.7	-6.3	7.5	4.5	-1.2	-0.5	-1.9	7.1	5.7	0.1
CC(Sc1nnnn1-c1ccc(Cl)cc1)C(=O)NCC(=O)Nc1ccc(F)c(F)c1F (configuration not stated)	-22.6	-8.7	-0.7	11.2	4.7	3.7	.	.	.	.	.
COc1cccc(CNc2ccc(S(=O)(=O)N3CCCC3)cn2)c1	-4.4	1.6	12.9	0.0	2.7	3.0	.	.	.	.	.
Cc1ccc(F)cc1C(=O)N1CCCC(c2cc(C(=O)Nc3ccccc3Cl)no2)C1 (configuration not stated)	.	.	6.5	17.6	.	.	.	.	.	.	.
O=C1NC(=O)/C(=C\c2ccc(OCc3cccc(C(=O)O)c3)c(Cl)c2)N1	95.0*	90.5*	2.1	-179.4	6.0	77.4*	-15.7	92.9*	100.8*	29.8	70.7*
Cc1cc(Cl)ccc1OCC(=O)OCC(=O)N(CC(C)C)c1c(N)n(Cc2ccccc2)c(=O)[nH]c1=O	-5.3	-1.5	1.7	0.3	-0.8	-1.1	.	.	.	.	.
Fc1ccc(NC(=S)N2N=CCC2c2ccccc2)cc1 (configuration not stated)	58.5*	24.6	-8.2	26.5	1.9	38.0	38.0	31.4	66.5*	46.4	44.9
CCOc1ccc(NS(=O)(=O)c2ccc(OCC(=O)N3CCCC3)cc2)cc1	-32.0	6.8	-5.9	10.6	-1.2	91.2*	7.8	6.3	8.9	3.6	3.7
CC(=O)c1c(C)[nH]c(C(=O)Nc2ccc3c(c2)OCCO3)c1C	57.6*	23.1	-1.3	16.3	53.7*	57.5*	57.1*	53.3*	83.8*	75.1*	59.7*
O=C(NCc1cccnc1)C(=O)NCC1OCCCN1S(=O)(=O)c1ccccc1 (configuration not stated)	-3.4	-10.5	-10.7	11.3	5.1	-3.1	.	.	.	.	.
CC1(C(=O)Nc2nnc(C(C)(C)C)s2)Cc2ccccc2C(=O)O1 (configuration not stated)	-14.2	0.7	-15.7	12.0	-1.4	100.9*	-0.6	-1.8	-3.3	-2.0	0.5
